Values without a mark were called inactive. For some of these results: Results with a measured potency or affinity are listed apart. Activity calls are given as the source filed them. Unless noted, the rule behind the calls is not given here.

The source of these data is PubChem BioAssay.

Experiment [1] can be described thus: antimalarial activity against Dd2 strain (AID 2302;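 active = growth inhibition above 50% at the single 2 µM test dose, taken to imply half-maximal potency below 2 µM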;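 note: 0% = DMSO untreated growth and 100% = chloroquine plus artemisinin killed control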). Conditions: P. falciparum Dd2 in RBCs, LDH growth readout, 72 h; at 2 µM; hits give high values.
Experiment [2] is described as follows: HepG2 cytotoxicity, primary screen, cytotoxicity control for P. falciparum antimalarial project, cell-based, ATP luminescence (AID 2303;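 active = inhibition above 50%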;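 note: 0% = DMSO wells and 100% = digitonin-killed cells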). As to conditions: HepG2 viability, 24-48 h, at 10 µM, hits give high values.
The target of experiment [3] is L-lactate dehydrogenase (Plasmodium falciparum (isolate CDC / Honduras)) (UniProt Q27743). Description: PfLDH activity inhibition – cell lysate, 3D7 strain, counter-screen for P. falciparum growth inhibition project (AID 2304).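 Note: 0% = vehicle and 100% = reference inhibitor.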 Conditions: P. falciparum 3D7 crude extract, LDH APAD/NBT absorbance; at 2 µM; hits give high values.
The nature of experiment [4]: inhibition of 3D7 malaria parasite growth – strain 3D7 (AID 2306).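 Note: 0% = DMSO wells and 100% = chloroquine plus artemisinin control wells.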 As to conditions: P. falciparum 3D7 erythrocytic growth, LDH absorbance, 72 h; at 2 µM; hits give high values.
Experiment [5] concerns the target Calcium-dependent protein kinase 1 (Plasmodium falciparum (isolate 3D7)) (UniProt P62344). Description: PfCDPK1 kinase inhibitors, biochemical, TCAMS library (AID 1159585; cut-off not given, nearly all actives have IC50 up to about 0.98 µM;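 note: inhibitors leave more ATP so luminescence rises with inhibition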). As to conditions: recombinant PfCDPK1, Kinase-Glo ATP depletion luminescence.
Experiment [6] concerns the target Plasmodium falciparum protein kinase 6 (PK6, PF3D7_1337100) (UniProt Q8IDW1). Description: PfPK6 kinase inhibitors, biochemical, TCAMS library (AID 1159586). As to conditions: recombinant PfPK6, Kinase-Glo ATP depletion luminescence.
Experiment [7] deals with Protein kinase 7 (PK7), Plasmodium falciparum 3D7 (PF3D7_0213400) (UniProt Q7YTF7). Briefly: inhibition of Plasmodium PK7 catalytic activity – biochemical, TCAMS antimalarial set, Kinase-Glo luminescence (AID 1159587). As to conditions: recombinant PfPK7, Kinase-Glo ATP depletion luminescence.
For experiment [8], the target named is Calcium-dependent protein kinase 4 (Plasmodium falciparum (isolate 3D7)) (UniProt Q8IBS5). Briefly: PfCDPK4 kinase inhibitors, biochemical, TCAMS library (AID 1159588; cut-off not given, nearly all actives have IC50 up to about 0.91 µM). As to conditions: recombinant PfCDPK4, Kinase-Glo ATP depletion luminescence.
Chain of Calcium-dependent protein kinase 4 (Plasmodium falciparum (isolate 3D7)) (Q8IBS5 whole entry, looked up): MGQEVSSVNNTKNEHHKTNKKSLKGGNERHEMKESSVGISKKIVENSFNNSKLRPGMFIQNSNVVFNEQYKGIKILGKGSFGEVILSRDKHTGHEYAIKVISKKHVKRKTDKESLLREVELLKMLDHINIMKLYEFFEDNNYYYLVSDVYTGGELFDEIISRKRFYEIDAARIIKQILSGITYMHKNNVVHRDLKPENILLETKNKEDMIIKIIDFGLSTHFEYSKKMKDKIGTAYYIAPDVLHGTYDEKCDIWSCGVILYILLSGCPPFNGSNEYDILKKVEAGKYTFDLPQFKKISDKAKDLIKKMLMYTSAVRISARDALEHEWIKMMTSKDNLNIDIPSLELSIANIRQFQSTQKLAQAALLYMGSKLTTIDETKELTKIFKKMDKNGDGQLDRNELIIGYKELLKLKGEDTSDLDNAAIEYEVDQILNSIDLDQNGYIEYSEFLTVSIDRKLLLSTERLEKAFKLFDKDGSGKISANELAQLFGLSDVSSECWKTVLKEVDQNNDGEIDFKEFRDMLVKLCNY

Chain of Protein kinase 7 (PK7), Plasmodium falciparum 3D7 (PF3D7_0213400) (Q7YTF7 1-343): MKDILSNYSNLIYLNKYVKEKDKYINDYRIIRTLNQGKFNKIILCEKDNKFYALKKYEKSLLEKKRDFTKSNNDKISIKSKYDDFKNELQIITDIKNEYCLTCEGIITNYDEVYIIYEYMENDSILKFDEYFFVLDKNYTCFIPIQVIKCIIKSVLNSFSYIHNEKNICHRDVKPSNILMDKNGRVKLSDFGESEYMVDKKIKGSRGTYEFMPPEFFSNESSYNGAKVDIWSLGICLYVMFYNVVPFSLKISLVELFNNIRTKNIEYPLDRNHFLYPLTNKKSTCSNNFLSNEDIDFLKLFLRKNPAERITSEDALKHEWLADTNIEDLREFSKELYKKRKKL
Chain of Calcium-dependent protein kinase 1 (Plasmodium falciparum (isolate 3D7)) (P62344 whole entry, looked up): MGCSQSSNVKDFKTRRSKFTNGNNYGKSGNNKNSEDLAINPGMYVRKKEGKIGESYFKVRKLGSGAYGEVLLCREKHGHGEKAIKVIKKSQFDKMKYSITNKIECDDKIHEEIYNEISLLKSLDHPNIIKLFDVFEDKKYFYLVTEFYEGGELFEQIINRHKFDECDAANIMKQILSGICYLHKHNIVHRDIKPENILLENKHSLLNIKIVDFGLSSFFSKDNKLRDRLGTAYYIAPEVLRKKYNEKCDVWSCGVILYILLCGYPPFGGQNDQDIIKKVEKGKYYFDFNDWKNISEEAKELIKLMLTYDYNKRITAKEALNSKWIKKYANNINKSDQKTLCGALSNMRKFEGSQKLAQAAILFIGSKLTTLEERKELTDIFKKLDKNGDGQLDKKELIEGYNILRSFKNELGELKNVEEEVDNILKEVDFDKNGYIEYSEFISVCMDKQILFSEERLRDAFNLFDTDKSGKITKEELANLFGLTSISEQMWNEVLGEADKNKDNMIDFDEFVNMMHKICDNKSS
Chain of L-lactate dehydrogenase (Plasmodium falciparum (isolate CDC / Honduras)) (Q27743 whole entry, looked up): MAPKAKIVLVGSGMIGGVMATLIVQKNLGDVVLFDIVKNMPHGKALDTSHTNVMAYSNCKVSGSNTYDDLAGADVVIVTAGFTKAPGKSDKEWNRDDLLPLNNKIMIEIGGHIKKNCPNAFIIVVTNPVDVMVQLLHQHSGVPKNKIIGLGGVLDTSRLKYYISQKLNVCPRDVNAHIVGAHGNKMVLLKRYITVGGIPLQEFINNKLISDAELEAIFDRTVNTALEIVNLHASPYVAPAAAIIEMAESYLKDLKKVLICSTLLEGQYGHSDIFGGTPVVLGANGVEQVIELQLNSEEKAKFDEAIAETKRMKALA
Chain of Plasmodium falciparum protein kinase 6 (PK6, PF3D7_1337100) (Q8IDW1 1-305): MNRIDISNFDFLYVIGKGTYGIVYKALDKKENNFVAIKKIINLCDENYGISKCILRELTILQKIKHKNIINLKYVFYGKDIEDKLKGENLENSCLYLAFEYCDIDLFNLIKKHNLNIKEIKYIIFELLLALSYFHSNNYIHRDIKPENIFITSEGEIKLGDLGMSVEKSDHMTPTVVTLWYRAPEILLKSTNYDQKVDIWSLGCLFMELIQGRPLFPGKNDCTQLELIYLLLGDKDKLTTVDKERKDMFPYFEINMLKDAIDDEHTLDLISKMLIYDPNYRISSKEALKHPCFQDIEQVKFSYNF

With `Cc1c(-c2ccc3c(c2)C(NCCCN2CCCCC2)CC3)cnc(N)c1C` (stereo not given), the growth inhibition in experiment [1] is 3%; in experiment [4], 97% (active). For the same compound, the results for the inhibition in experiment [2] and in experiment [3] were 4% and -3%, respectively. Also, the outcome in experiment [5], in experiment [6], in experiment [7] and in experiment [8] was inactive.
Regarding `Cc1cccc2[nH]c(-c3ccc(-c4cccc(CNCCCN5CCCC5=O)c4)cc3)nc12`, the growth inhibition in experiment [1] is 3%; in experiment [4] it was 96% (active). In addition, the inhibition is 6% in experiment [2] and -8% in experiment [3]. In addition, the result in experiment [5], in experiment [6], in experiment [7] and in experiment [8] was inactive.
With `COc1ccc(CN2CCCN(Cc3cccc(C(=O)Nc4ccc(C(C)(C)C)cc4)c3)CC2)cc1`, the results for the growth inhibition in experiment [1] and in experiment [4] were 3% and 98% (active), respectively. Besides, the results for the inhibition in experiment [2] and in experiment [3] were 46% and 2%, respectively. In addition, the outcome in experiment [5], in experiment [6], in experiment [7] and in experiment [8] was inactive.
In the case of `COc1ccc(NC(=O)[C@H](Cc2ccccc2)Nc2cc(C)nc(NCCc3ccccc3OC)n2)cc1`, the growth inhibition in experiment [1] was 83% (active); in experiment [4] it was 100% (active). In addition, the inhibition in experiment [2] was 10%; in experiment [3], 3%. Also, the outcome in experiment [5], in experiment [6], in experiment [7] and in experiment [8] was inactive.
For the compound `CC1Cc2ccccc2N1CC(=O)Nc1cc(C(F)(F)F)ccc1-n1cncn1` (stereo not given), the growth inhibition in experiment [1] and in experiment [4] was 97% (active) throughout. Besides, the inhibition in experiment [2] was 17%; in experiment [3], 1%. Besides, the outcome in experiment [5], in experiment [6], in experiment [7] and in experiment [8] was inactive.
Regarding `O=C(/C=C/c1ccc(Cl)cc1)NCCCCCN1CCC(C(=O)Nc2ccc(Cl)c(Cl)c2)CC1`, the growth inhibition in experiment [1] was -4%; in experiment [4], 100% (active). The inhibition in experiment [2] is 47%; in experiment [3], -3%. The outcome in experiment [5], in experiment [6], in experiment [7] and in experiment [8] was inactive.
As to `O=C(NOCCCCOc1ccc(Cl)c(Cl)c1)c1ccccc1`, the growth inhibition in experiment [1] was 1%; in experiment [4], 98% (active). In addition, the inhibition in experiment [2] is 2%; in experiment [3], 3%. The outcome in experiment [5], in experiment [6], in experiment [7] and in experiment [8] was inactive.
For the compound `Nc1c(Cl)cc(C(O)CNCCCCCCOCCc2ccc(O)cc2)cc1Cl` (stereo not given), the growth inhibition in experiment [1] and in experiment [4] was 97% (active) each time. Besides, the inhibition in experiment [2] is 13%; in experiment [3] it was -3%. In addition, the result in experiment [5], in experiment [6], in experiment [7] and in experiment [8] was inactive.
Take `O=C(Nc1ccc(-c2cccc(-c3nc4ccc(F)cc4[nH]3)c2)cc1)Nc1ccc(Cl)c(Cl)c1`: the growth inhibition in experiment [1] is 24%; in experiment [4] it was 99% (active). Also, the inhibition is 68% (active) in experiment [2] and 3% in experiment [3]. Moreover, the outcome in experiment [5], in experiment [6], in experiment [7] and in experiment [8] was inactive.
As for `CC[C@H](C)CNC(=O)c1cncc(-c2ccc(CNCCOc3ccccc3)cc2)c1`, the growth inhibition was 0% in experiment [1] and 90% (active) in experiment [4]. Besides, the inhibition in experiment [2] was 7%; in experiment [3] it was 3%. In addition, the outcome in experiment [5], in experiment [6], in experiment [7] and in experiment [8] was inactive.
For the compound `O=C(Nc1ccc(-n2ccc(C(F)(F)F)n2)cc1)c1cccs1`, the values for the growth inhibition in experiment [1] and in experiment [4] were 67% (active) and 89% (active), respectively. Moreover, the inhibition in experiment [2] was 6%; in experiment [3], -6%. Besides, the result in experiment [5], in experiment [6], in experiment [7] and in experiment [8] was inactive.
Consider `O=C(Cn1c(CCc2cccc(F)c2F)cc(=O)c2cccnc21)N(CCn1ccnc1)Cc1ccc(-c2ccc(C(F)(F)F)cc2)cc1`, for which the growth inhibition in experiment [1] is 62% (active); in experiment [4], 99% (active). Besides, the inhibition in experiment [2] is 39%; in experiment [3] it was 0%. The result in experiment [5], in experiment [6], in experiment [7] and in experiment [8] was inactive.
For the compound `OC(CNCCc1ccccc1)Cn1c2ccc(Cl)cc2c2cc(Cl)ccc21` (stereo not given), the growth inhibition was 96% (active) in experiment [1] and 98% (active) in experiment [4]. Besides, the values for the inhibition in experiment [2] and in experiment [3] were 53% (active) and 8%, respectively. Moreover, the result in experiment [5], in experiment [6], in experiment [7] and in experiment [8] was inactive.
Turning to `CCCc1ccc(S(=O)(=O)NC2CCN(C(=O)Nc3ccc(I)cc3)CC2)cc1`, the growth inhibition in experiment [1] was -8%; in experiment [4], 97% (active). Besides, the inhibition was 8% in experiment [2] and -3% in experiment [3]. In addition, the outcome in experiment [5], in experiment [6], in experiment [7] and in experiment [8] was inactive.
On to `COc1cc(CCCON2C(N)=NC(N)=NC2(C)C)cc(OC)c1OC`, for which the results for the growth inhibition in experiment [1] and in experiment [4] were 94% (active) and 98% (active), respectively. For the same compound, the inhibition in experiment [2] was 68% (active); in experiment [3] it was -2%. The result in experiment [5], in experiment [6], in experiment [7] and in experiment [8] was inactive.
Turning to `NC1CCN(CCNCc2cccc(-c3ccc(-c4nc5ccc(F)cc5[nH]4)cc3)c2)C1` (stereo not given), the figures for the growth inhibition in experiment [1] and in experiment [4] were 4% and 99% (active), respectively. The inhibition in experiment [2] was 8%; in experiment [3], 2%. The outcome in experiment [5], in experiment [6], in experiment [7] and in experiment [8] was inactive.
Turning to `CCN(CC)CCN(Cc1ccc(-c2ccc(C(F)(F)F)s2)cc1)C(=O)Cn1c(CCc2cccc(F)c2F)nc(=O)c2ccccc21`, the growth inhibition in experiment [1] was 31%; in experiment [4], 94% (active). Moreover, the inhibition in experiment [2] was 43%; in experiment [3], 3%. For the same compound, the result in experiment [5], in experiment [6], in experiment [7] and in experiment [8] was inactive.
As for `CN(Cc1ccccc1)C1CCN(c2cc(NC(=O)c3cccc(F)c3)ccn2)CC1`, the growth inhibition in experiment [1] is 3%; in experiment [4] it was 93% (active). Besides, the inhibition in experiment [2] was 2%; in experiment [3], -2%. Also, the outcome in experiment [5], in experiment [6], in experiment [7] and in experiment [8] was inactive.
As for `C=CCc1cc(Br)ccc1OCCCON1C(N)=NC(N)=NC1(C)C`, the growth inhibition in experiment [1] was 97% (active); in experiment [4], 95% (active). The inhibition in experiment [2] is 61% (active); in experiment [3], 2%. In addition, the outcome in experiment [5], in experiment [6], in experiment [7] and in experiment [8] was inactive.
`CCc1c(CCNCCCCCCNCc2ccc3c(c2CC)OCO3)ccc(OC)c1OC`: the growth inhibition was 19% in experiment [1] and 100% (active) in experiment [4]. Moreover, the inhibition in experiment [2] was 38%; in experiment [3], 6%. The outcome in experiment [5], in experiment [6], in experiment [7] and in experiment [8] was inactive.
